# Source: ChEMBL document CHEMBL4888484, “Replenishing the malaria drug discovery pipeline: Screening and hit evaluation of the MMV Hit Generation Library 1 (HGL1) against asexual blood stage Plasmodium falciparum ,using a nano luciferase reporter read-out” (2022)
# Where “and” joins values, the source holds several entries; their conditions need not be identical. Equal values may be shown once. The whole screen tested about 4,800 compounds, of which about 410 (8.5%) showed an effect of 50% or more. The entries come from a sample that favours strong results as a whole.
# System: Plasmodium falciparum
# Experiment: Confirmatory screen in NF54 pLDH assay, in single point, at 2uM, 72h
# Assay type: functional, Erythrocyte
# Settings: timepoint 72 hour
Compound,% Inhibition [%],% Inhibition (2 µM)
O=C(Nc1ccc(NC2CCOCC2)cc1)c1cc(F)c(O)c(F)c1,-10,
Cc1ccc(-c2cc(C(=O)Nc3nnc(C(C)C)s3)no2)cc1F,16,
Cc1nn(C)c(NC(=O)CCc2c[nH]cn2)c1C,-7,
Cc1ccc(NC(=O)c2c(C)nc3sc(C(=O)NCc4ccccc4)c(N)c3c2-c2cccs2)c(C)c1,11,
Cc1nc2cccnc2n1-c1cc(C(=O)NCC[C@H](C)N2CCCC2)ccc1Cl,8,
Fc1ccccc1N1CCN(c2c3c(nc4nc(Cc5ccc(Cl)cc5)nn24)CCCC3)CC1,7,
COc1ccc(C(=O)C[n+]2nc(CNc3ccc(Br)cc3)n3c2CCCCC3)cc1,82,
Brc1cnn(Cc2cnc(NC3C4CCOC4C34CCC4)s2)c1 (stereo unspecified),4,
c1ccc(-c2cccnc2NCc2cscn2)cc1,-3,
CCCn1nc(-n2cnnc2)c(NS(=O)(=O)c2ccc(Br)cc2)c1C,11,
CC(C)c1nc(O)cc(CN2CCCCC2)n1,4,
COc1ccc(-c2cc(C(F)(F)F)nc(-n3nc(-c4cccc(OC)c4)c(Cl)c3-c3cccc(OC)c3)n2)cc1,92,
Cc1nn(-c2ccccc2)c2nc(Cc3ccccc3)nc(N3CCCN(C(=O)NC4CCCCC4)CC3)c12,8,
Cc1ccc(-n2nc(C)cc2NC(=O)CN2CCCN(c3ccc(C(F)(F)F)cn3)CC2)cc1,9,
CC(=O)N1C(C(=O)O)Cc2c([nH]c3ccccc23)C1c1ccc2c(c1)OCO2 (stereo unspecified),5,
O=C(c1cc2nc(-c3ccc(Cl)c(Cl)c3)cc(C(F)(F)F)n2n1)N1CCN(c2ccccc2)CC1,-7,
Cc1ccccc1CNC(=O)[C@H]1CCCN(c2nc3cccnc3n(Cc3ccccc3)c2=O)C1,-6,
c1ccc(-c2cn[nH]c2N2CCNCC2)cc1,-16,
COCCCNC(=O)C1CCN(c2c(C)n(-c3ccccc3)c(=O)n(CC(C)C)c2=O)CC1,5,
COC(=O)C1(NC(=O)c2scnc2C)CCCCC1,-5,
Cn1cncc1CC(=O)Nc1ccnc(NC(=O)OC(C)(C)C)c1,100,
CC(C)(C)OC(=O)NC1CCN(c2ncc(C(=O)NCc3ccc(F)c(Cl)c3)c(N)n2)CC1,-10,
CCN1c2cc(C)ccc2-n2cccc2C12CCNCC2,-7,
CCC1=NN2C(=NC(C(=O)O)=C[C@H]2c2ccc(O)cc2)N1,-3,
c1ccc(CCNc2nc(-c3ccccn3)cs2)cc1,31,
CCN1CCN(c2nc3ncn(CC(=O)NCCCc4ccccc4)c(=O)c3s2)CC1,-2,

Compound,% Inhibition [%],% Inhibition (2 µM)
CCc1c(C(=O)NCc2ccc(CN3CC(C)OC(C)C3)cc2)[nH]c(C)c1C(C)=O (stereo unspecified),-27,
Cc1cc(C)c(C(=O)O)cc1NC(=O)c1oc(C2CC2)nc1C,-8,
CC(C(=O)Nc1nccs1)N1CCCC(c2ccn[nH]2)C1 (stereo unspecified),45,
Cc1ccc2nc3c(c(N)c2c1)CCCCN3C,-20,
O=c1[nH]c2cc(Cl)c(S(=O)(=O)Cl)cc2[nH]1,6,
Cc1cccc(CNc2cc([C@H]3C[C@@H](N)C3)nc(N3CCCC3)n2)c1,14,
CC(C)(C)c1cc2c(NCC3=CCOCC3)nccn2n1,9,
O=C1Nc2ccc(Br)cc2C1=O,13,
O=C(CC1CCOCC1)N1CCN(C(=O)c2ccco2)CC1,-18,
Cc1cc(C)cc([C@@H](O)CNC(=O)NCC(C)(C)c2ccncc2)c1,3,
O=C(/N=C(/c1ccccc1)N1CCCCC1)C(F)(F)C(F)(F)C(F)(F)C(F)(F)C(F)(F)C(F)(F)F,,1% and 0%
COc1ccccc1CN1COc2cc3c(cc2C1)OCO3,52,
O=S(=O)(c1ccccc1F)C1CNC1,-18,
O=C1C2CC2C(=O)N1Cc1ccccc1 (stereo unspecified),10,
Cc1cc2nc(C(=O)NC3CCN(Cc4ccccc4)CC3)c(=O)n(C)c2cc1C,-6,
CC(=O)N(C)CC(=O)Nc1ccccc1NCC1CCCCC1,12,
NC(=O)N1CCC[C@H]1C(=O)NC1CC(=O)N(C2CC2c2ccccc2)C1 (stereo partly specified),8,
CCc1nn2c(c1-c1ccc(C)cc1)NC(=O)C[C@H]2C(=O)O,12,
COc1cccc(-c2nc3n(c2C(=O)Nc2ccccc2C#N)CCS3(=O)=O)c1,9,
CCc1c(NC(=O)[C@@H](C)C2CC2)nnn1CCc1ccc(OC)cc1,12,
O=C(NC1CC1C1CCCCC1)N1CCS(=O)(=O)CC1 (stereo unspecified),-4,
CCOC(=O)N1CCC(NC(=O)c2cn[nH]c2-c2ccc(OCC)c(Cl)c2)CC1,10,
CC(C)C(NC(=O)c1ccccc1F)C(=O)NC1CCC(N(C)C)C1 (stereo unspecified),-9,
C[C@H](Nc1ccc(N2CCOCC2)nc1)c1cccc(CO)c1,11,
COc1ccc2c(c1)CN(Cc1ccccc1Cl)CC[C@H]1COC(=O)N21,-1,
Cc1ccc(C(=O)N2C[C@@H]3C[C@H](NC(=O)c4cccnc4)[C@H]2C3)cc1F,-1,

Compound,% Inhibition [%],% Inhibition (2 µM)
O=C(Nc1ccsc1C(=O)NCc1cc(F)cc(F)c1)c1cnccn1,13,
CC(C)(C)NC(=O)C1CCN(C[C@@H]2CC=CCC2)CC1,10,
CO[C@H]1CCOC2(CCN(C(=O)c3ccccc3F)CC2)C1,9,
Cc1cc(C)n(S(=O)(=O)c2ccc3c(c2)OCCO3)n1,7,
O=S(=O)(c1cccnc1)N(CC1CCCCC1)c1cnccn1,10,
CC[C@H]1CN2C=NC(N3CCN(C(=O)Nc4cc(F)cc(F)c4)CC3)=CC2=N1,46,
COc1ccc(OC)c(NC(=O)CN2CCc3[nH]c4ccc(F)cc4c(=O)c3C2)c1,83,
CCOC(=O)c1cn(CC)c2cc(NC3CCCCC3)c(F)cc2c1=O,69,
O=C1CN(C(=O)C2CC2c2ccccc2C(F)(F)F)CCN1 (stereo unspecified),-4,
Clc1cccc(CNCCCNc2ccncc2)c1Cl,95,
O=C(c1cccc(C(=O)N2CCN(C(c3ccccc3)c3ccccc3)CC2)c1)N1CCN(C(c2ccccc2)c2ccccc2)CC1,26,
O=C(NCc1ccco1)c1nc(-c2ccncc2)cs1,10,
c1ccc(Oc2ccnc(NCC34COCCN3CCOC4)n2)cc1,-13,
CCc1ccc([C@H]2NCCc3[nH]cnc32)nc1,24,
O=C(c1cn[nH]c1-c1ccccc1)N1CCCCCC1,1,
COCCCNC(=O)c1cncc(Br)c1,-2,
Cc1ccc(NC(=O)Nc2c(C3=CCCCC3)c(C)nn2C)cc1C,-13,
CC(C)(C)NC(=O)CNc1nnc(C2CC2)s1,12,
O=C(Nc1onc2c1CCC2)c1ccc2ccccc2c1,41,
COC1(C)CN(c2cnc(C#N)cn2)C1,2,
CC(C)(C)[C@H]1CCc2c(sc(NC(=O)C3(F)C(F)(F)C(F)(F)C(F)(F)C(F)(F)C3(F)F)c2C#N)C1,51,
O=C(NC1=NN2C(=NC(c3ccc(Cl)cc3)=C[C@H]2c2ccc(F)cc2)N1)c1ccc(Cl)cc1,13,
Cc1nnc2ccc(S(=O)(=O)N(Cc3ccc(F)cc3)c3cccc(Cl)c3)cn12,14,
Cc1ccc(S(=O)(=O)c2c(C)cc(-c3ccccc3)nc2N2CCOCC2)cc1,12,
Cc1cc(C)cc(-n2cc(C(=O)NCCCc3ccccc3)nn2)c1,8,
FC(F)(F)C1CN(c2nc(-c3ccccn3)nc3c2CCC3)C1,54,

Compound,% Inhibition [%],% Inhibition (2 µM)
O=C(Nc1ccc(Cn2ccnc2)cc1)c1cc2ccccc2cc1OC(F)F,-12,
CCn1cc(-c2nc(-c3ccccc3C)no2)c(=O)c2cc(F)c(N3CCCCC3)cc21,42,
CO[C@@H](CNC(=O)c1nc2n(n1)-c1ccccc1S(=O)(=O)N2)c1ccccc1,0,
CN(Cc1ccc(F)cn1)c1ccn(C)n1,8,
O=C(Nc1cccc(OCCn2cncn2)c1)[C@@H]1CCCc2ccccc21,-19,
CCOc1ccc(C/C(=C/N)c2nc(-c3ccc(Cl)cc3)cs2)cc1,15,
C[C@@H](CNc1nc(-c2ccccc2)nc2nc(-c3ccc(Cl)cc3)oc12)N1CCCCC1,76,
CC1CN(C)C(C)c2c1oc1ccc(N)cc21 (stereo unspecified),-17,
CCN(C[C@H]1CCCO1)C(=O)c1cnc(Cc2ccccc2)s1,-15,
O=C(Nc1ccccc1)c1ccc2c(c1)C(=O)N(CCc1ccccc1)C2=O,-15,
CC1CCC2C(CCC(C)N2C(=O)c2cc3nc4c(c(C(F)(F)F)n3n2)CCc2ccccc2-4)C1 (stereo unspecified),1,
Cc1cc(-c2cc(O)cc(CC[C@H]3CCCCN3)c2)ccn1,91,
O=c1[nH]c(=O)n(Cc2cc(Cl)cc3c2OCOC3)cc1Cl,12,
O=C(O)C1c2ccccc2C(=O)N(C2CCCCC2)C1c1ccc(Cl)cc1 (stereo unspecified),-3,
O=C(C[C@H]1CCN(C(=O)Nc2ccc3c(c2)OCCO3)C1)NCc1ccncc1,7,
Cc1cc(-c2ccccc2)cc(-c2ccccc2)c1-c1cc(-c2ccccc2)cc(-c2ccccc2)n1,-3,
Cc1cc(F)c(C(=O)Nc2nc(-c3cnn(C)c3)cs2)cc1F,-4,
CNC(=O)[C@@H]1C[C@H](NCc2cc(OC)c(OC)c(OC)c2)CN1CC(c1ccccc1)c1ccccc1,50,
CCOc1cc(CNCCN2CCOCC2)cc(Cl)c1OCc1ccccc1,9,
O=c1[nH]c(=O)n(S(=O)(=O)c2ccccc2)cc1F,87,
Cc1ccc(S(=O)(=O)Nc2cc3nc4ccccc4nc3n2CCc2ccccc2)cc1,97,
Cc1ccccc1C(=O)N(Cc1cccc(F)c1)c1ccc(CC(=O)NCCN2CCCCC2)cc1,39,
CC(C)(C)OC(=O)CN(c1cc(F)cc(F)c1)S(=O)(=O)c1ccc2nncn2c1,-2,
